# Screening data: PubChem BioAssay, National Center for Advancing Translational Sciences (NCATS)
# TR SRC2 fluor cs: alters Texas Red total fluorescence, flagging assay interference; Potency, µM (top dose mostly 106 µM); AID 1479; hit rate 0.29% among 280,000; TRb/SRC2 Texas Red total fluorescence interference; active = well fitted curve in either direction with a large enough effect; inconclusive = small, poorly fitted or top-dose-only effect
#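 Human TRb ligand-binding domain at 0.6 uM with 20 nM Texas Red SRC2 peptide in Tris buffer containing 1 uM T3 and 5% DMSO, incubated with compound 5 h at ambient temperature. Total fluorescence (555/632 nm) calculated as parallel + 2 × perpendicular.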
# TRb-SRC2 inh: disrupts binding of human TR beta to SRC2; AID 1469; hit rate 0.065% among 280,000; Potency, µM (titrated, usually from 106 µM), actives largely listed as inhibitors; TRbeta-SRC2 peptide binding, fluorescence polarization; receptor liganded with 1 µM T3; note: nearly all actives have a fitted effect of over 50% in size
# Target sequence (P10828 whole entry, looked up): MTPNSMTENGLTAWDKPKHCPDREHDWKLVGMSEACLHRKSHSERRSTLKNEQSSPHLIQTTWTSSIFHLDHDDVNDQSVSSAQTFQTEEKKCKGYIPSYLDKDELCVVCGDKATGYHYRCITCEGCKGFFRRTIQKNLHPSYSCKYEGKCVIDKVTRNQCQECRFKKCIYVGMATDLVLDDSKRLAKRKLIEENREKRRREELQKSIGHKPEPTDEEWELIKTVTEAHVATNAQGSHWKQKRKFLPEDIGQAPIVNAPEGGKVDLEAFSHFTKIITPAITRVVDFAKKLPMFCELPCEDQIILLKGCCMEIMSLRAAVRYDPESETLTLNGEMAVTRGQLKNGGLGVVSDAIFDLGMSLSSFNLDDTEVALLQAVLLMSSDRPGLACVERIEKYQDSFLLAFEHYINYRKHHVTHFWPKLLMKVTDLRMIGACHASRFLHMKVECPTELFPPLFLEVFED
#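 Quantitative HTS by FP: 0.6 uM TRb LBD, 20 nM labeled SRC2 20-mer, 1 uM T3, 5% DMSO; 5 hr ambient incubation; % activity per concentration and potencies from concentration series.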
# Tau fluor cs: counter-screen for tau fibril formation inhibitors. Potency, µM (top dose mostly 57.7 µM). hit rate 0.93% among 280,000. AID 1463. tau K18 P301L Alexa594 fluorescence, heparin fibrillization; note: nearly all actives have a fitted effect of over 55% in size
#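 Human tau K18 P301L (15 uM unlabeled, 0.24 uM Alexa 594-labeled) in 100 mM sodium acetate pH 7 with 20 uM heparin, 6 hr at 37 C. ThT 30 uM added, 1 hr ambient; Alexa 594 FP and total fluorescence read at 555/632 nm.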
# Tau fibril FP: blocks human tau fibril formation measured by polarization; P10636; hit rate 0.39% among 280,000; K18 P301L tau heparin fibrillization, Alexa594 FP, 6 h; Potency, µM (titrated, usually from 57.7 µM), hits mostly inhibitors; AID 1468; note: nearly all actives have a fitted effect of over 55% in size
# Target sequence (P10636 561-689 P618L limits assumed): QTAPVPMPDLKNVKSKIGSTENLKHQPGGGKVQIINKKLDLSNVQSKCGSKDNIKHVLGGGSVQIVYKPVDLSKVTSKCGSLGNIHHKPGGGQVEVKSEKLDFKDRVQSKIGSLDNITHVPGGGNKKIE
#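 Quantitative HTS format: compounds meet 15 uM recombinant K18 P301L tau and Alexa 594-tau tracer in 100 mM sodium acetate pH 7; 20 uM heparin triggers fibrillization at 37 C over 6 hr; FP gives the signal.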
# Tau fibril ThT: blocks human tau fibril formation measured by thioflavin T; P10636; recombinant tau K18 P301L, heparin-induced fibrillization, ThT fluorescence; Potency, µM (highest dose often 57.4 µM), usual class: inhibitors; hit rate 2.1% among 270,000; AID 1460; note: nearly all actives have a fitted effect of over 55% in size
#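 ThT emission at 510 nm, taken 1 hr after adding 30 uM dye, quantifies aggregates formed when 20 uM heparin acts on human tau K18 P301L for 6 hr at 37 C.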
# Hits are given with their value; – = inactive; ? = inconclusive; · = no result shown; ! = a repeat was not active; [ ] = dose if it differs, or a comment. An excerpt weighted towards active compounds, which were near 3% of everything screened. Unless noted, calls come from the whole dose curve; as a rule, active = well fitted curve in the direction sought with a large enough effect; inconclusive = small, poorly fitted or top-dose-only effect, or another doubt; inactive = no such curve, though single readings can be large; an effect the other way counts as inactive or inconclusive.
SMILES,TR SRC2 fluor cs,TRb-SRC2 inh,Tau fluor cs,Tau fibril FP,Tau fibril ThT
COC(=O)CCC(=O)OC1(C)C(=O)C2=CN(CCN3CCOCC3)C(c3ccc(OC)cc3)=CC2=C(Br)C1=O (configuration not stated),–[11.2 µM],–[11.2 µM],–[11.6 µM],?,7.1µM!
CCCN(CCC)C(=O)Cn1c(=O)n(-c2ccc(CC)cc2)c(=O)c2c3c(sc21)CCC3,0.199µM[quencher],–,–,–,–
COc1ccc(S(=O)(=O)NCCC(=O)NCc2ccccc2)cc1,–,–,7.9µM[quencher],?,–
Cc1ccc(S(=O)(=O)Nc2nc(C)c(NC(=O)Nc3ccc(Cl)cc3Cl)s2)cc1,–,–,14µM[quencher],–,22µM
Cc1ccc(C2Nc3ccc4ccccc4c3C3=C2C(=O)CC(C)(C)C3)o1 (configuration not stated),–,–,?,–,?
Cc1cc(Nc2ccccc2)n(-c2cccc(Cl)c2)n1,–,–,–,–,–
CCNc1ccc(Br)cc(C(=O)/C=C/c2c(Cl)cccc2Cl)c1=O,–,–,?,?,13µM
OC[C@H]1O[C@@](CO)(O[C@H]2O[C@H](CO)[C@@H](O)[C@H](O)[C@H]2O)[C@@H](O)[C@@H]1O,–,–,·,·,·
CCC(Sc1nc(C)cc(C)n1)C(=O)NC1=NN=C(c2ccc(C)cc2)CS1 (configuration not stated),–,–,–,?,31.6µM
C/C(CCN1CCCCc2nc(C)c(C)cc21)=N\OC[C@@H](O)[C@@H]1O[C@@H]2OC(C)(C)O[C@@H]2[C@H]1O,–[11.2 µM],–[11.2 µM],–[11.6 µM],?,–[11.5 µM]
CC1(OC(=O)C2CCCC2)C(=O)C=C2C=C(c3ccsc3)N(C3CCCC3)C=C2C1=O (configuration not stated),–[11.2 µM],–[11.2 µM],–[11.6 µM],–[11.6 µM],?
CCCCC(CC)COC(=O)c1ccc(C(=O)OCC(CC)CCCC)cc1 (configuration not stated),–,–,·,·,·
O=C(CN(c1cccc(Br)c1)S(=O)(=O)c1ccccc1)N1CCc2ccccc2C1,–,–,–,–,–
Cc1ccc(NC2=CC(=O)C(=O)c3ccccc32)cc1,–,–,?,?,25µM
S=C(NNc1ccc2ccccc2c1)NC1CCCCC1,–,–,?,?,25.1µM
O=C(N/N=C1/C[C@@H](O)[C@@H](O)[C@@H]2[C@@H]3C(=O)N(C4CCCCC4)C(=O)[C@H]3CC[C@H]12)OCc1ccccc1,–[11.2 µM],–[11.2 µM],–[11.6 µM],–[11.6 µM],–[11.5 µM]
Cc1nn(Cc2ccccc2)c(C)c1/C=N/NC(=O)CNc1cccc(C(F)(F)F)c1,–,–,?,–,–
CNCc1ccccc1Sc1ccc(O)c(O)c1,–,–,?,8.9µM,4µM
CC(C)C(=O)N(Cc1ccccc1)c1ccccn1,–,–,–,–,–
CC1=NN(c2nc(-c3ccc(C)cc3)cs2)C(=O)C1N=Nc1ccc2ccccc2c1 (configuration not stated),–,–,–,–,1.41µM
COc1cc(/C=C2\CCC/C(=C\c3ccc(O)c(OC)c3)C2=O)ccc1O,–,–,·,·,·
O=C(CSC1=NS(=O)(=O)c2ccccc21)Nc1ccccc1,–,–,–,?,32µM
C=CCSc1nnc(-c2ccccc2N=Cc2c(C)[nH]n(-c3ccccc3)c2=O)c(=O)[nH]1,–,–,–,–,?
Nc1cc([N+](=O)[O-])ccc1Nc1ccccc1,–,–,?,?,16µM
CC(=O)N[C@H](C(=O)O)C(C)(C)SN=O,–,–,–,?,?
SMILES,TR SRC2 fluor cs,TRb-SRC2 inh,Tau fluor cs,Tau fibril FP,Tau fibril ThT
CCOc1ccc(-c2[nH]ncc2Oc2ccccc2OCC)c(O)c1,–,–,14µM[quencher],–,?
CCCCC1=CC2=C(c3ccco3)C(=O)C(C)(OC(=O)c3ccc(OC)cc3)C(=O)C2=CN1Cc1ccccc1 (configuration not stated),–[11.2 µM],–[11.2 µM],–[11.6 µM],–[11.6 µM],13µM!
CC(C)C(C(=O)O)N1C(=O)/C(=C/c2cccn2C)SC1=S (configuration not stated),–,–,–,–,?
CC1=NN(c2nc(-c3ccc(C)cc3)cs2)C(=O)C1N=Nc1ccc(C(N)=O)cc1 (configuration not stated),–,–,?,–,2.82µM
COc1ccc(/C=N/NC(=O)CNC(=O)COc2ccccc2)cc1,–,–,–,–,–
CCC1CN(C(=O)N2CCC(C(=O)NCc3ccc(N(C)C)cc3)CC2)c2ccccc2O1 (configuration not stated),–,–,–,–,–
CCC(=O)Oc1c(Sc2ccc(Cl)cc2)c(C)nn1-c1ccccc1,–,–,–,?,22µM
CN(C)/C=N/c1sc2c(c1C#N)CCCC2,–,–,–,–,?
CSc1nnc(-c2ccccc2N=Cc2c(C)[nH]n(-c3ccc4ccccc4c3)c2=O)c(=O)[nH]1,–,–,–,–,22µM
CCc1cccc(C)c1NC(=O)CCS(=O)(=O)c1ccc2c(c1)oc(=O)n2C,–,–,–,?,–
O=C(/C=C\Nc1ccc2c(c1)OCO2)c1ccc(Cl)s1,–,–,–,–,2.8µM
CCOC(=O)Cc1cc(=O)n2[nH]c(C)c(-c3ccccc3)c2n1,45µM[fluorescent],?,–,–,–
CC(=O)N1CC[C@@H]2CC(=O)CC[C@@H]21,–,–,–,–,–
Cc1ccc2c(=O)cc(C(=O)Nc3ccc(S(=O)(=O)Nc4onc(C)c4C)cc3)oc2c1,?,–,–,–,–
CCC(=O)Oc1c(Sc2ccc(C)cc2)c(C)nn1-c1ccccc1,–,–,–,?,?
O=C1CN(/N=C/c2ccc(-c3ccc([N+](=O)[O-])cc3)o2)C(=O)N1,–,–,–,–,10µM
CCN(CC)c1ccc(NC2CC(=O)N(CCc3ccc(OC)cc3)C2=O)cc1 (configuration not stated),–,–,?,?,11µM
Cc1ccc(C2C(C#N)=C(N)Oc3c2sc2ccccc32)o1 (configuration not stated),–,–,?,?,14µM
Cc1ccc(Cn2c(/C=C/c3ccco3)nc3ccccc32)cc1,–,–,?,?,25µM
COC(=O)c1sc2nc(C)c([N+](=O)[O-])c(C)c2c1N,–,–,–,–,3.2µM
COc1ccc(C(=O)c2ccccc2)cc1,–,–,–,–,–
O=C(Nc1cccc(-c2csc(Nc3ccc(Cl)cc3)n2)c1)c1cc([N+](=O)[O-])cc(C(F)(F)F)c1,–,–,7.1µM[quencher],–,?
CCOc1ccc(Cc2n[nH]c(=S)n2N)cc1,–,–,–,–,–
CC(C)COc1ccc(C(=O)NCC2(N3CCN(C)CC3)CCCCC2)cc1,–,–,–,–,–
COc1cccc(/C=N/Nc2nnc3c(n2)[nH]c2ccccc23)c1OC,–,–,–,–,·
COc1ccccc1-c1cnnc(N/N=C/c2ccc(-c3cccc(Br)c3)o2)n1,–,–,?,–,3.55µM
COc1cc(C2C3=C(Nc4nc(N)[nH]c(=O)c42)c2ccccc2C3=O)ccc1O (configuration not stated),–,–,–,–,11.2µM
CCCCCCCCCCCCCCCC[n+]1cccc2ccccc21,–,44.7µM,–,–,–
COc1ccc(Nc2nnc(-c3cc4c(ccc5ccccc54)oc3=O)s2)cc1,–,–,?,–,5µM
